Dicer inh: inhibitors of Dicer pre-microRNA processing, primary screen, biochemical, cat-ELCCA, chemiluminescence | Endoribonuclease Dicer (Homo sapiens), Q9UPY3 | cat-ELCCA pre-miR-21 Dicer processing; stronger effect = higher value | z-score at 25 µM | hit rate 6% among 47,000; in the data active = z-score above about 3, passing the limit was not always enough;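 note: plate controls were vehicle for no effect and no enzyme for full effect; higher signal means more uncleaved substrate so more Dicer inhibition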
The depositor's hits bear a star. This is one part of a sample in which hits are shown more often than they occur.

SMILES	Dicer inh
CCCCc1[nH]nc2c1C1(CCN(CC)CC1)C(C#N)=C(N)O2	-6.9
CC1=C(C(=O)Nc2ccc(Br)cn2)C(c2ccc3c(c2)OCO3)C2=C(CCCC2=O)N1 (stereo unspecified)	0.87
CCC1C(O)CC(c2ccccc2)NC1c1ccccc1 (stereo unspecified)	-0.05
CC12CCC(c3c(C(F)(F)F)n[nH]c31)C2(C)C (stereo unspecified)	0.43
Cc1onc(-c2c(F)cccc2Cl)c1C(=O)Nc1nc(-c2ccc(F)c(F)c2)cs1	0.73
Nc1ccc(-c2nc3cc(N)ccc3o2)cc1	-0.37
Cc1cc(N=CN(C)C)cc(Cl)c1OS(=O)(=O)c1cc(Cl)cc(Cl)c1	1.8
Cc1nnc(N2C(=O)C(O)=C(C(=O)c3ccco3)C2c2ccc(Cl)cc2)s1 (stereo unspecified)	4.2*
Cc1ccc(C(C)C)c(OCCSc2ncnc3nc[nH]c23)c1	-0.81
CC1=C(C(=O)OCCOC(C)C)C(c2coc3ccc(C)cc3c2=O)C2=C(CCCC2=O)N1 (stereo unspecified)	7.2*
CC(=O)Nc1ccc([N+](=O)[O-])cc1C#N	-0.3
COc1ccc(N2C(=O)C3C(c4ccccc4Cl)OC4(C(=O)c5ccccc5C4=O)C3C2=O)cc1 (stereo unspecified)	-0.76
COc1ccc(C2C(C(=O)OC3CCCCC3)=C(C)NC3=C2C(=O)CCC3)cc1Br (stereo unspecified)	-0.61
CCOC(=O)CSc1nc2nc(C)c([N+](=O)[O-])c(=O)n2[nH]1	-0.08
COc1ccccc1Nc1snc2[nH]c(C(=O)c3ccc(C)cc3)cc12	1.5
O=C1C=C(NCc2ccncc2)CC(c2ccccc2)C1 (stereo unspecified)	1.8
C[C@@H](c1ccccc1)N1C(=O)CC[C@H]2CC(=O)CC[C@@H]21	-0.22
N/C(=N/S(=O)(=O)c1ccc(Cl)c(Cl)c1)c1ccc(Cl)cc1	4.5*
O=C(CCn1nnc(-c2cccc(Cl)c2Cl)n1)N/N=C/c1ccccc1Cl	3.2*
COc1ccc(NC(C)=O)c(NC(=S)Nc2ccc(C)cc2C)c1	74
COc1cccc(-n2c(C3CCCNC3=O)n[nH]c2=S)c1 (stereo unspecified)	-0.91
CC1=C(C(=O)OCCOc2ccccc2)C(c2ccccc2OC(C)C)C2=C(CC(C)(C)CC2=O)N1 (stereo unspecified)	0.31
CN(NC(=O)c1ccccc1Cl)c1cccc(F)c1C#N	-0.07
Fc1ccc(N/N=C/Cc2nnnn2-c2ccccc2)c(F)c1	3.9*
CCOC(=O)Oc1ccc2c(=O)c(Oc3ccc(OC)cc3)c(C(F)(F)F)oc2c1	0.26
SMILES	Dicer inh
CC1=NC(=O)CN1c1ccc(N)cc1	4*
Cc1ccccc1CN1C(=O)C(O)(CC(=O)c2ccco2)c2cc(Cl)ccc21 (stereo unspecified)	2.3
O=C(CSc1nnc2nnc3cc(Cl)ccc3n12)N1CCOCC1	-1
CC(C)(C)OC(=O)/C(C#N)=C/c1ccc([N+](=O)[O-])cc1	8.3
Cc1cn(CCC(=O)Nc2ccc(F)cc2)c2ccccc12	1.1
CC1(C)S[C@H](CNC(=O)Cc2ccccc2)N[C@H]1C(=O)O	4*
CSc1nc(N)nc(-c2ccc(C(F)(F)F)cc2)n1	1.6
C=CCOc1cccc(C(Nc2cccc(C)n2)c2ccc3cccnc3c2O)c1 (stereo unspecified)	1.4
O=C(Cn1c(=O)sc2ccccc21)N1CCN(c2ccccc2)CC1	1.4
CC(=O)n1nc(C)c(Sc2nnnn2-c2ccccc2)c1C	-1.2
COC(=O)c1cc(=O)n2c(c1C(=O)c1ccc(Cl)cc1)SCC2	5.6*
O=C(c1cccnc1)N(c1ccc2oc(=O)sc2c1)S(=O)(=O)c1ccc(Cl)cc1	10*
CSc1scc2c1/C(=N/OC(C)=O)CC(C)(C)C2	9.5
Cn1c(C(=O)N/N=C/c2ccccc2Cl)cnc1SCc1ccc(Cl)cc1	0.03
CC(C)(C)c1ccc(S(=O)(=O)Nc2ccc(O)c(Cl)c2)cc1	2.3
CC1=C(C(=O)OC2CCCCC2)C(c2ccc(N(C)C)cc2)C2=C(CCCC2=O)N1 (stereo unspecified)	0.92
CCc1ccc(Cc2cn3cc(-c4ccccc4)nc3s2)cc1	-0.59
COc1ccccc1N=C(N)SCc1ccccc1	5.9*
O=C1CC(c2ccc(Cl)cc2)Sc2nc(-c3ccccc3)nn21 (stereo unspecified)	4.1*
Cc1ccc(C2CC(C(F)(F)F)n3ncc(C(=O)N(C)C4CCCCC4)c3N2)cc1 (stereo unspecified)	-0.05
Cc1cc(C)c(C#N)c(Nc2ccc(F)cc2)n1	-0.61
CCSCCOC(=O)C1=C(C)NC2=C(C(=O)CC(c3ccccc3)C2)C1c1ccc(F)cc1 (stereo unspecified)	-0.88
N#CC1=C(N)Oc2n[nH]c(-c3ccc4c(c3)OCO4)c2C1c1ccccc1Cl (stereo unspecified)	-5.1
CC(C)(C)c1ccc(OCc2nc3ccccc3[nH]2)cc1	-0.35
Nc1ccc(C(=O)O)c2c(C(=O)O)cccc12	-0.03
SMILES	Dicer inh
CCOC(=O)c1cc(C#N)c(Sc2n[nH]c(=O)n2Cc2ccc(C(F)(F)F)cc2)nc1C	-0.92
CCCCc1ccc(C2C(C(=O)OCC)=C(C)NC3=C2C(=O)CC(C)(C)C3)s1 (stereo unspecified)	-1.9
CCOC(=O)c1sc(N2C(=O)c3oc4ccccc4c(=O)c3C2c2ccc(C)cc2)nc1C (stereo unspecified)	-0.35
O=c1c2oc3nc(-c4ccccc4)cc(-c4ccco4)c3c2ncn1/N=C/c1ccc(F)cc1	2.5
Cc1ccc(Nc2nc(-c3c(C)nc4ccccn34)cs2)cc1	3
CCCN1C(=O)C2(/C(=C(/O)c3ccc(Cl)cc3)C(=O)C(=O)N2CCOC)c2ccccc21 (stereo unspecified)	-1.6
COc1cc(C2Nc3ccccc3NC3=C2C(=O)CC(c2cccs2)C3)cc(Br)c1O (stereo unspecified)	4.6*
COc1cc(NC(=S)N(N)CCO)c(OC)cc1Cl	0.81
O=C(Cn1c(C(=O)c2ccccc2)nc2ccccc21)c1ccccc1	2.1
O=C(O)CCC(=O)Nc1ccc(C(=O)O)c(O)c1	6.1*
O=C(O/N=C(\Cn1nnc(N2CCOCC2)n1)c1ccc(Cl)cc1)c1ccc(Cl)cc1Cl	0.29
O=C(Nc1ccccc1)OC1CCSC1 (stereo unspecified)	1.2
CCCN1C(=O)C(=O)c2ccccc21	-0.36
FC(F)(F)c1cccc(NC(=S)Nc2ccccc2C(F)(F)F)c1	-0.33
CCOC(=O)c1c(C)n(-c2ccc(N(C)C)cc2)c2ccc(OCC(N)=O)cc12	4.6*
COc1ccc(CN2C(=O)c3oc4ccc(Cl)cc4c(=O)c3C2c2ccc(O)c(OC)c2)cc1 (stereo unspecified)	1.4
CCc1ccc(CN2CCN(S(C)(=O)=O)CC2)cc1	3.7*
O=C(CCSc1nnc(NC(=O)Cn2c(=O)oc3ccccc32)s1)Nc1ccccc1	2.6
COCCOC(=O)C1=C(C)NC2=C(C(=O)CC(c3cccs3)C2)C1c1ccc(O)c(OC)c1 (stereo unspecified)	2.5
CSC1=N/C(=C\c2ccc(Cl)cc2Cl)C(=O)N1Cc1ccccc1	-0.6
S=C(NCCCNC1CCCCC1)Nc1cc(Cl)ccc1Cl	-1.2
CCc1ccc(-c2nc3cc(NS(=O)(=O)c4ccccc4)ccc3o2)cc1	2
COC(=O)c1cncc(C(=O)OC)c1	-1.1
COC(=O)c1ccc(C(=O)OC)c(N2C(=O)CC(Sc3ccccc3N)C2=O)c1 (stereo unspecified)	2.4
O=S(=O)(c1ccc(-c2nc(-c3ccc(Cl)cc3)cs2)cc1)N1CCOCC1	1.4
CCn1cc(C(=O)O)c(=O)c2cnc(N3CCCC3)nc21	4.5*
